# Experimental data: PubChem BioAssay (NCATS)
# Results filed as inconclusive are left out. Calls of active or inactive are those of the source. The call rests on the fitted dose curve; in most records, active means well fitted cell-killing curve with a large enough effect; inconclusive means small, poorly fitted or top-dose-only effect, or effect the other way; inactive means no such curve, though single readings can be large or run the other way. Starred links: 1 amine or outer side, 2 acyl side, 3 side chain; linkers in the order of their positions; H or OH if unused. Positions of bridges follow the written chain, without caps; N, C: chain ends. Non-standard residues stand in square brackets, D forms with d. Residues, ends and D or L forms follow the SMILES beside them. Chains are numbered I, II in the order given. Actinocin(9to1) = Cc1c2oc3c(C)ccc(C(=O)[*:1])c3nc-2c(C(=O)[*:2])c(N)c1=O; NMeV = CN[CH](C(=O)O)C(C)C; Sar = CNCC(=O)O
# Test: Quantitative High-Throughput drug screen in 47 multiple myeloma cell lines against the NCATS MIPE library collection: U266_ATCC cell viability assay (AID 1919864); further: nearly all actives have a fitted effect of over 35% in size
# Conditions: U266 myeloma viability, CellTiter-Glo ATP luminescence, 48 h; series mostly up to 45.8 µM
# In short: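 Inhibition of viability over 48 h was scored by ATP content (CellTiter-Glo) in 500-cell wells. Zero and full viability were defined by media-only and DMSO-only wells.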
# Potency means the concentration at half of the fitted maximal effect.
row,Structure (SMILES),Potency
1,CCc1ccc(C(=O)Nc2cc(CN3CCN(C)CC3)cc(C(F)(F)F)c2)cc1C#Cc1cnc2ccnn2c1,18700 nM (active)
2,C=CC[C@@H]1C=C(C)C[C@H](C)C[C@H](OC)[C@H]2O[C@@](O)(C(=O)C(=O)N3CCCC[C@H]3C(=O)O[C@H](C(C)=C[C@@H]3CC[C@H](O)[C@H](OC)C3)[C@@H](C)[C@@H](O)CC1=O)[C@@H](C)C[C@@H]2OC,1320 nM (active)
3,CO[C@@H]1[C@@H](O)[C@H](O)[C@@H](n2c3c(Cl)cccc3c3c4c(c5c6cccc(Cl)c6[nH]c5c32)C(=O)NC4=O)O[C@@H]1CO,1480 nM (active)
4,C[C@H](NC(=O)C(C#N)=Cc1cccc(Br)n1)c1ccccc1,6620 nM (active)
5,CC(C)N1[N]C(=C2C=c3cc(O)ccc3=N2)c2c(N)ncnc21,4180 nM (active)
6,COc1cccc2c1C(=O)c1c(O)c3c(c(O)c1C2=O)C[C@@](O)(C(=O)CO)C[C@@H]3O[C@H]1C[C@H](N)[C@@H](O)[C@H](C)O1,1320 nM (active)
7,COc1cc(C=CC(=O)CC(=O)C=Cc2ccc(O)c(OC)c2)ccc1O,34000 nM (active)
8,C=CC(=O)Nc1ccc2ncnc(Nc3ccc(OCc4cccc(F)c4)c(Cl)c3)c2c1,14800 nM (active)
9,OCc1ccccc1O[C@@H]1O[C@H](CO)[C@H](O)[C@H](O)[C@H]1O,inactive
10,Cn1cc(C2=C(c3c4n(c5ccccc35)CCC(CN)C4)C(=O)NC2=O)c2ccccc21 (stereo not drawn),16600 nM (active)
11,C=CCNc1c(O)cc2c(O)c1C[C@@H](C)C[C@H](OC)[C@@H](O)[C@@H](C)C=C(C)[C@H](OC(N)=O)[C@@H](OC)C=CC=C(C)C(=O)N2,418 nM (active)
12,CCS(=O)(=O)Nc1ccc2[nH]c(O)c(C(=Nc3ccc(CN4CCCCC4)cc3)c3ccccc3)c2c1,5900 nM (active)
13,CCN(CC)CCNC(=O)c1c(C)[nH]c(C=C2C(=O)Nc3ccc(F)cc32)c1C,3400 nM (active)
14,COC1=C2C[C@@H](C)C[C@H](OC)[C@@H](O)[C@@H](C)C=C(C)[C@H](OC(N)=O)[C@@H](OC)C=CC=C(C)C(=O)NC(=CC1=O)C2=O,132 nM (active)
15,Nc1nc(N)c2nc(-c3cccc(O)c3)c(-c3cccc(O)c3)nc2n1,18700 nM (active)
16,CC(C)C[C@H](NC(=O)[C@@H](NC(=O)c1cccc(-c2ccccc2)n1)[C@@H](C)O)B(O)O,14.8 nM (active)
17,O=C1CSC(=O)N1C(CCc1ccncc1)COc1ccc(-c2cccc([N+](=O)[O-])c2)cc1 (stereo not drawn),8330 nM (active)
18,C#C[C@]1(O)CC[C@@H]2[C@@H]3CCC4=CC(=O)CC[C@@H]4[C@H]3CC[C@@]21CC,inactive
19,C[C@H](NCc1ccc(OCc2cccc(F)c2)cc1)C(N)=O,7430 nM (active)
20,C[C@@]12C(=O)OC(=O)[C@@]1(C)C1CCC2O1,1660 nM (active)
21,"Cc1c2oc3c(C)ccc(C(=O)NC4C(=O)NC(C(C)C)C(=O)N5CCCC5C(=O)N(C)CC(=O)N(C)C(C(C)C)C(=O)OC4C)c3nc-2c(C(=O)NC2C(=O)NC(C(C)C)C(=O)N3CCCC3C(=O)N(C)CC(=O)N(C)C(C(C)C)C(=O)OC2C)c(N)c1=O (stereo not drawn) (I: TVP[Sar][NMeV] / II: TVP[Sar][NMeV]; ester I:1-I:C, II:1-II:C; linker I:N-II:N via Actinocin(9to1); configuration not given here)",inactive
22,CC(C)c1cnn2c(NCc3ccccc3)cc(NCCCCCCN)nc12,2640 nM (active)
23,CC(C=CC(=O)NO)=C[C@@H](C)C(=O)c1ccc(N(C)C)cc1,209 nM (active)
24,CN(C)c1ccc2cc(C(=O)N[C@@H](CCCN=C(N)CCl)C(=O)NCc3ccccc3)ccc2c1,2960 nM (active)
25,COc1cccc2c1C(=O)c1c(O)c3c(c(O)c1C2=O)C[C@@](O)(C(=O)CO)C[C@H]3O[C@H]1C[C@H](N)[C@H](O)[C@H](C)O1,372 nM (active)
26,CCC(C(=O)O)C1CCC(C)C(C(C)C(O)C(C)C(=O)C(CC)C2OC3(C=CC(O)[C@@]4(CC[C@](C)(C5CC[C@@](O)(CC)C(C)O5)O4)O3)C(C)CC2C)O1 (stereo partly drawn),5260 nM (active)
27,CCC(C=C[C@@H]1OC(=O)C=C[C@H]1C)=C[C@H](C)CC=CC(C)=C[C@@H](C)C(=O)[C@@H](C)[C@H](O)[C@@H](C)CC(C)=CC(=O)O,24.7 nM (active)
28,CC(C)C[C@H](NC(=O)CNC(=O)c1cc(Cl)ccc1Cl)B1OC(=O)CC(CC(=O)O)(C(=O)O)O1 (stereo partly drawn),52.6 nM (active)
